Data on eight compounds can be found in PubChem BioAssay (NCATS).

A short description of experiment [1]: Cytometric Cell-Based qHTS for Inhibitors of the mTORC1 Signaling Pathway in MEF (Tsc2-/-, p53-/-) Cells (AID 2660).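 Also: Tsc2 and p53 null MEFs carrying empty vector with compound for 24 h; percent of cells above a phospho-rpS6 to PI ratio cutoff in each well; series mostly up to about 38 µM.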 The procedure, abridged:
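Percent of cells positive for normalized phospho-S6 staining is reported, with the cutoff set from rapamycin (7.5 nM) versus DMSO wells. Tsc2-/-, p53-/- MEFs received compound for 24 hrs.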
On the technique in general: In qHTS, concentration-response curves come from the screen itself.

Experiment [2] is described as follows: High Content Imaging Cell-Based qHTS for Inhibitors of the mTORC1 Signaling Pathway in MEF (Tsc2-/-, p53-/-) Cells (AID 2666).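 Also: percent of cells scored positive for phospho-rpS6 Ser235/236 immunostaining by imaging.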 The procedure, abridged:
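Inhibition of rpS6 phosphorylation is measured by immunofluorescence imaging in empty-vector Tsc2-/-, p53-/- mouse embryonic fibroblasts after 24 hrs compound exposure at 37 degree Celsius. Results are reported as % positive cells per well.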

Experiment [3] in a line: High Content Imaging Cell-Based qHTS for Inhibitors of the mTORC1 Signaling Pathway in MEF Cells (AID 2667).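 Also: Tsc2-/- p53-/- MEFs stably re-expressing wild-type Tsc2 exposed 24 h; series mostly up to about 38 µM.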 The procedure, abridged: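 Fixed-cell imaging of phospho-S6 (Ser235/236, Alexa-488) after 24 hrs of compound treatment at 37 degree Celsius. Signal was normalized to Hoechst, and thresholds from the highest and lowest wells split cells into % active versus % non-active.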

Experiment [4] can be described thus: Cytometry Cell-Based qHTS for Inhibitors of the mTORC1 Signaling Pathway in MEF cells (AID 2668).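 Also: Tsc2-/- p53-/- mouse embryonic fibroblasts stably re-expressing wild-type Tsc2; percent cells positive for phospho-rpS6 Ser235/236 relative to propidium iodide stain; series mostly up to about 38 µM.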 In outline: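 Phospho-rpS6 (Ser235/236) immunofluorescence over PI signal, scored as % positive cells using thresholds from 7.5 nM rapamycin and DMSO wells, after 24 h compound exposure of WT-Tsc2-rescued Tsc2-/-, p53-/- MEFs. PI cell count recorded for viability.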

The nature of experiment [5]: Validation screen for small molecules that induce DNA re-replication in MCF 10A normal breast cells (AID 463097). Also: nearly all actives have a fitted effect of over 60% in size. The procedure, abridged:
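Read-out is Hoechst total nuclear intensity by fluorescence scanning imager, flagging increased high-DNA-content nuclei. Compounds were incubated with MCF 10A cells for 48 hr (37 C, 5% CO2) before 40 min staining.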

In experiment [6] the target is Ubiquitin carboxyl-terminal hydrolase 2 (Homo sapiens) (UniProt O75604). The experiment can be described thus: qHTS Validation Assay for Inhibitors of Ubiquitin-specific Protease USP2a Using CHOP2 as the Reporter (AID 463106). The procedure, abridged:
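Inhibition is expressed relative to NEM as the full-inhibition control, with concentration-response curves classed by fit quality, magnitude and activity. Enzyme (USP2 core, 10nM) meets 25nM Ub-CHOP2 after compound preincubation; readings are taken at 60min.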

Experiment [7] addresses DNA polymerase III PolC-type (Bacillus subtilis (strain 168)) (UniProt P13267). The experiment is described as follows: qHTS Validation Assay for the Inhibitors of DNA Replication in Gram-Positive Bacteria (AID 485295).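 Also: reconstituted holoenzyme with PolC plus beta clamp SSB and primase; PicoGreen fluorescence of double-stranded DNA made on primed circular M13 template; series mostly up to about 57 µM.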 The procedure, abridged: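 Double-stranded DNA product detected by PicoGreen fluorescence after EDTA quench. Compound incubated with B. subtilis holoenzyme (PolC, beta subunit, SSB, primase) before substrate addition; primed replication of M13Gori with dNTPs and NTPs at room temperature; DMSO defines 0% inhibition.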

Experiment [8] concerns the target Tumor susceptibility gene 101 protein (Homo sapiens) (UniProt Q99816). The experiment can be described thus: qHTS Validation Assay for Iinhibitors of HIV-1 Budding by Blocking the Interaction of PTAP/TSG101 (AID 485342; calls by dose curve). In outline: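 Fluorescence polarization of 50 nM FITC-PTAP peptide bound to 10 uM Tsg101 binding domain was read after 20 min room-temperature incubation with compounds, in 10 mM HEPES pH 7.5, 0.15 M NaCl, 0.01% Tween 20.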

Experiment [9] can be described thus: qHTS Validation Assay to Find Inhibitors of Chronic Active B-Cell Receptor Signaling (AID 485345; active = well fitted curve in the direction sought with a large enough effect in the main read-out, with a control signal flat, not every such curve was filed as active). The procedure, abridged:
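TMD8 ABC-DLBCL cells with dox-inducible green luciferase–IκBα fusion and red native luciferase; compounds 46 uM–3 nM, 4 h at 37C with doxycycline in 0.5% FBS IMDM. Green/red ratio normalized to basal and 10 uM MG-132.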

Experiment [10] has as its target Beta-2 adrenergic receptor (Homo sapiens) (UniProt P07550). The experiment can be described thus: qHTS validation assay of beta-arrestin-biased ligands of beta2-adrenergic receptor (AID 485366). In outline: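 Screening used a titration range of up to 46 microM in a beta-arrestin recruitment Tango luciferase assay. Cells in 1% FBS medium were treated 18 hr at 37 degrees C, and luminescence was normalized to %Activity.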

Experiment [11] can be described thus: Quantitative high throughput screen for delayed death inhibitors of the malarial parasite plastid, 96 hour incubation (AID 488745). Also: nearly all actives have a fitted effect of over 70% in size. Also: potency is read from the fitted curve at half-maximal effect. In outline:
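Decreased firefly luciferase luminescence indicates inhibited growth of reporter-integrated P. falciparum after two generations (96 h, 37 C, 5% CO2). Infected erythrocytes at 0.1% parasitemia, 2% hematocrit, in Albumax-supplemented RPMI 1640.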

A short description of experiment [12]: Quantitative high throughput screen for delayed death inhibitors of the malarial parasite plastid, 48 hour incubation (AID 488752). Also: nearly all actives have a fitted effect of over 65% in size. Also: potency is read from the fitted curve at half-maximal effect. In outline:
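One-generation (48 h) growth assay: a decrease in luciferase signal from an integrated reporter in P. falciparum-infected red cells (0.1% parasitemia, 2% hematocrit) after compound exposure at 37 C indicates parasite inhibition.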

In experiment [13] the target is Thioredoxin reductase 1, cytoplasmic (Rattus norvegicus) (UniProt O89049). The experiment can be described thus: qHTS Assay for Substrates of Mammalian Selenoprotein Thioredoxin Reductase 1 (TrxR1) (AID 488772).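 Also: series mostly up to about 57 µM; a drop in NADPH fluorescence below the no-compound background marks a TrxR1 substrate.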 The procedure, abridged:
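In this dual-purpose format, potential substrates are identified from the first fluorescence read after selenite addition, not from the 8-minute delta. Rat enzyme is preincubated with NADPH and then with compound at ~22 deg C.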

The target is the same in experiment [14]. The experiment is described as follows: qHTS Assay for Inhibitors of Mammalian Selenoprotein Thioredoxin Reductase 1 (TrxR1) (AID 488773).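 Also: drop in NADPH fluorescence over an 8 min run after selenite addition; series mostly up to about 57 µM; nearly all actives have a fitted effect of over 40% in size.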 The settings on record: Potency: inhibition. The procedure, abridged: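 Inhibition is scored from the loss of NADPH fluorescence between first and last reads of an 8-min kinetic run. Selenite (400 uM) was the substrate, added after 15 min compound preincubation at room temperature.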

Experiment [15] has as its target Flap endonuclease 1 (Homo sapiens) (UniProt P39748). The experiment is described as follows: qHTS Validation Assay for the Inhibitors of Human Flap endonuclease 1 (FEN1) (AID 488816). In outline:
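Steps: add FEN1 (10 nM reagent) or buffer only; pin compounds; hold 15 min at room temperature; start with substrate, 50 nM final; read at 0 and 15 min; correct, normalize and fit a four-parameter Hill curve.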

Experiment [16] has as its target M-phase phosphoprotein 8 (Homo sapiens) (UniProt Q99549). The experiment can be described thus: qHTS Validation Assay for Inhibitors for MPP8 Chromodomain Interactions with Methylated Histone Tails (AID 488949). Also: nearly all actives have a fitted effect of over 55% in size. Also: potency is read from the fitted curve at half-maximal effect. In outline:
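AlphaScreen proximity signal from streptavidin donor and Ni-chelate acceptor beads (10 ug/mL each) reported binding of MPP8 to trimethyl-K9 H3(1-18) peptide, both at 50 nM. The complex formed 30 min before a 30 min compound exposure at room temperature, in PBS pH 7.4.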

The target of experiment [17] is Chromobox protein homolog 1 (Homo sapiens) (UniProt P83916). The experiment can be described thus: qHTS Validation Assay for Inhibitors of HP1-beta Chromodomain Interactions with Methylated Histone Tails (AID 488953).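 Also: loss of AlphaScreen luminescence from HP1-beta binding biotinylated H3K9me3 peptide; series mostly up to about 110 µM; nearly all actives have a fitted effect of over 50% in size.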 The procedure, abridged: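 AlphaScreen proximity signal from streptavidin donor and nickel chelate acceptor beads (final 10 ug/mL) after 30 min dark incubation. Compounds had 30 min at room temperature with preformed complex of 50 nM HP1-beta and 50 nM b-H3(1-18)K9me3 in PBS pH 7.4 with 0.01% Tween-20.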

The target in experiment [18] is ATP-dependent 6-phosphofructokinase (Trypanosoma brucei brucei) (UniProt O15648). The experiment is described as follows: qHTS Validation Assay to Find Inhibitors of T. brucei phosphofructokinase (AID 485368). The procedure, abridged:
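PFK-generated ADP was measured after 45 min at room temperature using ADP-Glo. The reaction contained 0.5 mM F6P and 0.1 mM ATP.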

The target of experiment [19] is Endonuclease 4 (Escherichia coli (strain K12)) (UniProt P0A6C1). The experiment is described as follows: Counterscreen for APE1 Inhibitors: qHTS Assay for Inhibitors of Endonuclease IV (AID 2565). In outline:
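Enzyme (2 nM) + compound, 15 min RT; add 50 nM TAMRA/BHQ-2 THF-site dsDNA; kinetic read ex525/em598, 3 reads/60 s; activity = read 3 − read 1. Buffer Tris pH 7.5, 50 mM NaCl, 2 mM MgCl2, DTT, Tween-20.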
Background: Counterscreens check selectivity or assay interference.

In experiment [20] the target is DNA repair nuclease/redox regulator APEX1 (Homo sapiens) (UniProt P27695). The experiment is described as follows: Confirmation qHTS Assay for Inhibitors of the Human Apurinic/apyrimidinic Endonuclease 1 (APE1) (AID 2572).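 Also: fluorescence gain from purified APE1 cutting a TAMRA/BHQ-2 THF abasic duplex; nearly all actives have a fitted effect of over 30% in size.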 In outline:
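Confirmation qHTS in dose-response format: APE1 exposed to compound 15 min at RT, then reaction started with 50 nM final TAMRA/BHQ-2 abasic substrate. Three fluorescence reads 60 s apart; endpoint minus initial read gives progress.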

Inconclusive results are not listed. The list shows a part of the results. Active and inactive are the calls of the source. Unless noted, calls follow the shape of the dose curve; as a rule, active = well fitted curve in the direction sought with a large enough effect; inconclusive = small, poorly fitted or top-dose-only effect, or another doubt; inactive = no such curve, though single readings can be large; an effect the other way counts as inactive or inconclusive.

Sequence of Thioredoxin reductase 1, cytoplasmic (Rattus norvegicus) (O89049 whole entry, looked up): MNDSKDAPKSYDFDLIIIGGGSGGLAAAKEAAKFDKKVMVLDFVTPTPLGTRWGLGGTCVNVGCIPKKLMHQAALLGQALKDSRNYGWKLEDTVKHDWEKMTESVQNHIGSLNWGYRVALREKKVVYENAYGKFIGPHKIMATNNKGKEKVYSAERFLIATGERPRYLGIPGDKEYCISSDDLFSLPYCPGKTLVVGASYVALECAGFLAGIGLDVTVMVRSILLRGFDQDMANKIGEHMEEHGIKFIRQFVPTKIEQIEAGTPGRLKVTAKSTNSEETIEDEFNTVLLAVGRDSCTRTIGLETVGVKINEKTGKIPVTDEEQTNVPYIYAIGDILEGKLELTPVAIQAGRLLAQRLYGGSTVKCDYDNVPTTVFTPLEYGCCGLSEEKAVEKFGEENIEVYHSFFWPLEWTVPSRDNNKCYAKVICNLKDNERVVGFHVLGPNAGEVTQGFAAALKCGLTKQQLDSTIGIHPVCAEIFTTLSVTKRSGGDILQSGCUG
Sequence of Tumor susceptibility gene 101 protein (Homo sapiens) (Q99816 whole entry, looked up, the tested form may be a part): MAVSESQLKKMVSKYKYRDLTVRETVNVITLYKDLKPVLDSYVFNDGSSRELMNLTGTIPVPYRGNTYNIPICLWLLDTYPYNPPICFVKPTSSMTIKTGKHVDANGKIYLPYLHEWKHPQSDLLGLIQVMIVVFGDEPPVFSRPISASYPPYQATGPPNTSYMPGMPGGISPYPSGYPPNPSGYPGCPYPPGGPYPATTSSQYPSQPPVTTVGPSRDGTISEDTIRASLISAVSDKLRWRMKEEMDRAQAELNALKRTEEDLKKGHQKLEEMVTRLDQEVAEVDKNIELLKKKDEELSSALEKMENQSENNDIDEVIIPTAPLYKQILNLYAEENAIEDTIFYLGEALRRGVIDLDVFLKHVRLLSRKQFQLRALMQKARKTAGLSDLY
Sequence of Ubiquitin carboxyl-terminal hydrolase 2 (Homo sapiens) (O75604 whole entry, looked up): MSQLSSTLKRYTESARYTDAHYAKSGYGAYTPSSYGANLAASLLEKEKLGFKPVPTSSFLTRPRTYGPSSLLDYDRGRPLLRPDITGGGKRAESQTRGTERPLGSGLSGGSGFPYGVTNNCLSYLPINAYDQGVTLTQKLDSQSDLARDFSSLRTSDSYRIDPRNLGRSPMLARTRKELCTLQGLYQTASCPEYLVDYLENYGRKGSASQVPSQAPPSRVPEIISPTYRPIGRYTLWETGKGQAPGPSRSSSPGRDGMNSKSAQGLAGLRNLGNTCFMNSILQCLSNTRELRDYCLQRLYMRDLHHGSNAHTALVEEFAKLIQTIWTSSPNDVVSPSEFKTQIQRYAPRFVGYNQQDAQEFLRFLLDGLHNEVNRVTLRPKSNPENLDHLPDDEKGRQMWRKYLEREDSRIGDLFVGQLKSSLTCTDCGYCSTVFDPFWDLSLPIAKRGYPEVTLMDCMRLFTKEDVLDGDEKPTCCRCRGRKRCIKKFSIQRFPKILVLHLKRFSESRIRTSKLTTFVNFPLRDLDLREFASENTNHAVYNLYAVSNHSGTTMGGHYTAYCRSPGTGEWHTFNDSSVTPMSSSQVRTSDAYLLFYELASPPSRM
Sequence of DNA polymerase III PolC-type (Bacillus subtilis (strain 168)) (P13267 whole entry, looked up): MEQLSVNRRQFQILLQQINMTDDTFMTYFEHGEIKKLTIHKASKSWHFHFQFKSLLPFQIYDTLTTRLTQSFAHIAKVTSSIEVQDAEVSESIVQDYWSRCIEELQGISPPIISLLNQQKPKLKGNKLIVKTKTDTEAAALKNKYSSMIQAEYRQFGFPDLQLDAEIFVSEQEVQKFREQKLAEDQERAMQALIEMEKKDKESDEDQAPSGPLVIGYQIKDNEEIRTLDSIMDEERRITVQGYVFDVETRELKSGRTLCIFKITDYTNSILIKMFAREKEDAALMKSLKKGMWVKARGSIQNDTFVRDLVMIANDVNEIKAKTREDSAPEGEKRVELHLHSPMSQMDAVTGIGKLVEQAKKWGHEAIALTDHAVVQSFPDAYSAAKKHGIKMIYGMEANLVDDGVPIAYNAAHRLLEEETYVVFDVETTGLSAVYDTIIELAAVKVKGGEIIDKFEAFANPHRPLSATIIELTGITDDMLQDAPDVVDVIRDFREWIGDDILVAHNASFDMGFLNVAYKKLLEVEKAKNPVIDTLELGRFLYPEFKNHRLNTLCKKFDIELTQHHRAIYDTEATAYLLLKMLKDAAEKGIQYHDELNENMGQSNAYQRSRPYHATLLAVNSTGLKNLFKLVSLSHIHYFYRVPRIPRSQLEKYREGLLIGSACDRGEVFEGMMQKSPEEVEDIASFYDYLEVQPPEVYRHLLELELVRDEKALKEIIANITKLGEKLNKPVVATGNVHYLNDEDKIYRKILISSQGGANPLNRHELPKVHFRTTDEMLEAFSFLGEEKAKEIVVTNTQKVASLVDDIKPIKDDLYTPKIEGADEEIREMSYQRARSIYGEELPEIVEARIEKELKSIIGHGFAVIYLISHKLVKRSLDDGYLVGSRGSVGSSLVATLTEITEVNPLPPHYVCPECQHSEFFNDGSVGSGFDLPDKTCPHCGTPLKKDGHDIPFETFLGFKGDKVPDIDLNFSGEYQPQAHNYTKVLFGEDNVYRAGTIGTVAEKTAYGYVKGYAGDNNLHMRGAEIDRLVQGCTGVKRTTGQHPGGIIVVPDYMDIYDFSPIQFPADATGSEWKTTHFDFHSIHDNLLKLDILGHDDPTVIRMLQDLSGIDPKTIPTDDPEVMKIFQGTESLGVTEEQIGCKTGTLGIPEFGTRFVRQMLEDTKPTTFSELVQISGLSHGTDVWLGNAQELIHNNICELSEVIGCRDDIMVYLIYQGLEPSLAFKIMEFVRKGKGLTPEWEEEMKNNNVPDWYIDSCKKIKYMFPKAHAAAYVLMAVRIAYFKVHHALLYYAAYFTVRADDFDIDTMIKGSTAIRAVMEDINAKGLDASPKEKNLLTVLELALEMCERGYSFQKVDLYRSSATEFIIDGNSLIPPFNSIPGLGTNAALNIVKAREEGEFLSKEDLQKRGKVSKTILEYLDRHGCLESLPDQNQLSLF
Sequence of Beta-2 adrenergic receptor (Homo sapiens) (P07550 whole entry, looked up): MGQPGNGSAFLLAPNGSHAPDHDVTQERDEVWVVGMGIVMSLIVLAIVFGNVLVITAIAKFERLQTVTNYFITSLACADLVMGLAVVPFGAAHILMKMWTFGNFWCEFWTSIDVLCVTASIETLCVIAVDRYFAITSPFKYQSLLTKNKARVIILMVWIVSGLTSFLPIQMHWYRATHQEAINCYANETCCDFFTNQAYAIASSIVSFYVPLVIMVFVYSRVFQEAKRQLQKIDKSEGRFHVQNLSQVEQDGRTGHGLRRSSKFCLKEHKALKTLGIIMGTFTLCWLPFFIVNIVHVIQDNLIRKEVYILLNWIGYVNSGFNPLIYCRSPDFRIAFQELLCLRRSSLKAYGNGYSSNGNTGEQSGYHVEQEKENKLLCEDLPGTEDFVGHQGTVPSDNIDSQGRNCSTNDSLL
Sequence of ATP-dependent 6-phosphofructokinase (Trypanosoma brucei brucei) (O15648 whole entry, looked up): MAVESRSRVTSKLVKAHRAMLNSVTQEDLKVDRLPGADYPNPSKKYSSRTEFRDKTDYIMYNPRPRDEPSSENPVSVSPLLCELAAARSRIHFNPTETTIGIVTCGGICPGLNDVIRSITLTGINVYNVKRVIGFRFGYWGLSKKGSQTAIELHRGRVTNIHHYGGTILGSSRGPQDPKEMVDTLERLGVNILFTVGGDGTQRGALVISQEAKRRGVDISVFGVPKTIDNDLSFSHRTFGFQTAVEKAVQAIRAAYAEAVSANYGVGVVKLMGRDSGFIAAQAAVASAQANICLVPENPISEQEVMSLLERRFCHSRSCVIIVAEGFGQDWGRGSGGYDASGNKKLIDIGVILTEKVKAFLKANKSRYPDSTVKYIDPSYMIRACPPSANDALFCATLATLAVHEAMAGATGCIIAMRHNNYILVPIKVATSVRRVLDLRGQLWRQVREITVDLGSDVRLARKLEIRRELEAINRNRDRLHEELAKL
Sequence of M-phase phosphoprotein 8 (Homo sapiens) (Q99549 whole entry, looked up): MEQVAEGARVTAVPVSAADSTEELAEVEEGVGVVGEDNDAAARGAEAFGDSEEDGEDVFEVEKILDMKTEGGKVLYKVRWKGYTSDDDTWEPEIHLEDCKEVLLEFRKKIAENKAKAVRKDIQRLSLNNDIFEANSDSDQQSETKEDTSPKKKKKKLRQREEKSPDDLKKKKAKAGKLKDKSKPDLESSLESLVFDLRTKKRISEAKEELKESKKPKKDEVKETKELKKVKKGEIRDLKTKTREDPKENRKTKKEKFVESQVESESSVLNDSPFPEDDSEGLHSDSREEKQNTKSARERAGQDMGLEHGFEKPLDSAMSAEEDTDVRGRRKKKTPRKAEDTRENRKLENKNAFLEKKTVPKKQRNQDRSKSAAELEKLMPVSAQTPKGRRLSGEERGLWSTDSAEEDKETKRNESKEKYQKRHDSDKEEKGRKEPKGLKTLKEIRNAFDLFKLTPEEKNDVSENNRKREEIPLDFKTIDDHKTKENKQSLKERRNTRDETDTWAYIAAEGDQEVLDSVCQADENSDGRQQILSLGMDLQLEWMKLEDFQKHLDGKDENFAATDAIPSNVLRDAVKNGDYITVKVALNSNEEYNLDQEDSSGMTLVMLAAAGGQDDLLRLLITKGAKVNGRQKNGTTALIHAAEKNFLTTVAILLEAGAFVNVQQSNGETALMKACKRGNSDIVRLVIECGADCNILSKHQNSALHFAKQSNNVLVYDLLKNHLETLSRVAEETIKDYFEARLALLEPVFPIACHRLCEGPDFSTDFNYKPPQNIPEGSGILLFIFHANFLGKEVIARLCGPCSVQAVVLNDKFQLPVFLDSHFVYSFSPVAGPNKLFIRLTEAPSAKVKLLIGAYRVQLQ
Sequence of Chromobox protein homolog 1 (Homo sapiens) (P83916 whole entry, looked up): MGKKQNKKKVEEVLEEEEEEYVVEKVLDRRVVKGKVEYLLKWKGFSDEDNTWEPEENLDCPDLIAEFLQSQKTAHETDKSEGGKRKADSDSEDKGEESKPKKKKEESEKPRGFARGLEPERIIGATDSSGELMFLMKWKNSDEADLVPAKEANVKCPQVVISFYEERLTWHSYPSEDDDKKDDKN

`CN(C)CCC(c1ccc(Cl)cc1)c1ccccn1` (stereo not drawn): the outcome in experiment [1], in experiment [8], in experiment [9] and in experiment [10] was inactive. Moreover, the Potency result in experiment [2], in [3], in [4], in [5], in [6] and in experiment [7] was “inactive” in each case. Also, the Potency result in [11], in [12], in [13], in experiment [14], in [15] and in experiment [16] was “inactive” throughout. In addition, in experiment [17], the Potency result was “inactive”.

Regarding `CC(C)(C=O)Cc1cc(C(C)(C)C)c(O)c(C(C)(C)C)c1`, the result in experiment [1], in experiment [8] and in [10] was inactive. The Potency result in [2], in experiment [3], in [4], in [5], in experiment [6] and in experiment [7] was “inactive” each time. Also, the Potency entry in experiment [18], in experiment [11], in experiment [12], in [13], in experiment [15] and in [16] was “inactive” each time. In addition, in experiment [17], the Potency entry is “inactive”.

With `CO/N=C(\C(=O)N[C@@H]1C(=O)N2C(C(=O)O)=C(COC(C)=O)CS[C@H]12)c1csc(N)n1` (stereo in doubt), the Potency entry in experiment [19], in experiment [20], in experiment [5], in experiment [11] and in experiment [12] was “inactive” each time. For the same compound, the Potency in experiment [16] is 56.2 µM (active).

With `COc1ccccc1CNCCCCCCNCCCCCCCCNCCCCCCNCc1ccccc1OC`, the result in [1], in experiment [8], in [9] and in [10] was inactive. The Potency entry in experiment [2], in experiment [3], in experiment [4], in [5], in experiment [6] and in experiment [7] was “inactive” in each case. The Potency entry in experiment [13], in experiment [14], in [15] and in experiment [17] was “inactive” in each case. Moreover, the Potency in [11] was 1.04 µM (active); in experiment [12], 2.94 µM (active); in experiment [16], 50.1 µM (active).

Regarding `O=C(O)CC1CCCc2ccccc2C1O` (stereo not drawn), the compound was called inactive in [1], in experiment [8], in experiment [9] and in [10]. The Potency entry in [2], in [3], in experiment [4], in [5], in [6] and in experiment [7] was “inactive” in each case. Also, the Potency result in [18], in experiment [11], in experiment [12], in experiment [14], in [15] and in experiment [16] was “inactive” throughout.

`Cc1ccc(C(=O)O[C@H](C(=O)O)[C@@H](OC(=O)c2ccc(C)cc2)C(=O)O)cc1` (tested in a mixture with another compound): the result in [1], in experiment [8], in experiment [9] and in experiment [10] was inactive. Also, the Potency result in experiment [2], in experiment [3], in experiment [4], in experiment [5], in experiment [6] and in experiment [7] was “inactive” each time. Moreover, the Potency entry in [18], in experiment [11], in experiment [12], in [13], in experiment [14] and in [16] was “inactive” in each case. In addition, the Potency result in experiment [17] was “inactive”.

On to `NCCCCCCCCCCN`, for which the call in experiment [1], in experiment [8], in experiment [9] and in [10] was inactive. In addition, the Potency entry in experiment [2], in experiment [3], in experiment [4], in [5], in [6] and in experiment [7] was “inactive” each time. The Potency result in [11], in experiment [12], in experiment [13], in [15], in experiment [16] and in [17] was “inactive” throughout.

Consider `NC(=O)C(=O)O`, for which the result in experiment [1], in [8], in experiment [9] and in [10] was inactive. Besides, the Potency entry in experiment [2], in experiment [3], in experiment [4], in experiment [5], in [6] and in experiment [7] was “inactive” each time. The Potency result in experiment [18], in [11], in experiment [12], in [13], in experiment [14] and in experiment [15] was “inactive” throughout. Besides, the Potency result in experiment [16] and in experiment [17] was “inactive” throughout.
